# Measured values taken from paper PMC5540273 (PLoS ONE, 2017).
# Read-outs that look alike come from different tables or passages of the source.
# Legend:
# [1] = tested on: EPHA2; details: concentration: 1 μM, replicates: in singlicate; n = 1
# [2] = tested on: EPHA3; details: concentration: 1 μM, replicates: in singlicate; n = 1
# [3] = tested on: EPHA4; details: concentration: 1 μM, replicates: in singlicate; n = 1
# [4] = tested on: EPHA5; details: concentration: 1 μM, replicates: in singlicate; n = 1
# [5] = tested on: EPHA6; details: n = 1
# [6] = tested on: EPHA7; details: concentration: 1 μM, replicates: in singlicate; n = 1
# [7] = tested on: EPHA8; details: concentration: 1 μM, replicates: in singlicate; n = 1
# [8] = tested on: EPHB1; details: concentration: 1 μM, replicates: in singlicate; n = 1
# [9] = tested on: EPHB2; details: concentration: 1 μM, replicates: in singlicate; n = 1
# [10] = tested on: EPHB3; details: concentration: 1 μM, replicates: in singlicate; n = 1
# [11] = concentration: 1 μM, replicates: in singlicate
# 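Also: KINOMEscan kinase panel screen.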
SMILES,%Inh [1],%Inh [2],%Inh [3],%Inh [4],"%Inh [5, 11]",%Inh [6],%Inh [7],%Inh [8],%Inh [9],%Inh [10],%Inh ([5]; 1 µM)
O=C(Nc1n[nH]c2nc(-c3cccs3)c(Br)cc12)C1CCCC1 [SB-743341],0%,0%,6%,13%,27%,8%,1%,0%,4%,35%,–
COC(=O)c1cccc(NC(=O)NC2CCN(c3ccnc(Nc4ccc(OC)cc4)n3)C2)c1 (stereo not shown) [GSK1379746],6%,0%,4%,0%,0%,3%,12%,21%,8%,5%,–
NS(=O)(=O)c1cccc(N/C=C2\C(=O)Nc3ccc(S(=O)(=O)Cc4c(Cl)cccc4Cl)cc32)c1 [GSK398099],0%,12%,12%,0%,3%,8%,31%,17%,14%,6%,–
Cc1ccccc1-c1cc(-c2c[nH]nc2-c2ccccn2)ccn1 [GW680061],10%,0%,11%,0%,11%,14%,22%,0%,15%,9%,–
COC(=O)c1cccc(NC(=O)NC2CCN(c3ccnc(Nc4ccc(F)cc4)n3)C2)c1 (stereo not shown) [GSK1379725],16%,0%,5%,0%,0%,0%,0%,8%,14%,0%,–
CCCCc1nn2ncccc2c1-c1ccnc(NC2CC2)n1 [GW684374],0%,0%,0%,0%,0%,0%,9%,13%,0%,0%,–
Cc1ccc(-c2nc(Nc3ccncc3)c3ccccc3n2)s1 [GSK189015],28%,0%,23%,100%,30%,22%,26%,24%,0%,37%,–
COC(=O)C(Cc1ccccc1)NC(=O)NC1CCN(c2ccnc(Nc3ccc(F)cc3)n2)C1 (stereo not shown) [GSK1379714],38%,4%,1%,0%,0%,2%,5%,0%,11%,0%,–
COc1cccc(C2=C(Nc3cc(Cl)c(O)c(Cl)c3)C(=O)NC2=O)c1 [SB-390767],19%,0%,28%,0%,30%,9%,17%,11%,0%,26%,–
Cn1cnc2c(N)ncnc21 [SKF-97623],0%,0%,0%,9%,0%,0%,0%,0%,0%,0%,–
Cc1ccc(NC(=O)Nc2ccccc2)cc1-c1ccc(C(=O)Nc2ccncc2)cc1 [GSK1398471],17%,4%,32%,0%,15%,5%,36%,11%,13%,15%,–
O=C1NC(=O)C(c2ccc(Cl)cc2)=C1Nc1ccc(O)cc1 [SB-340867],0%,0%,3%,0%,12%,0%,6%,0%,0%,0%,–
CN1c2ccc(-c3ccc(C(N)=O)cc3)cc2-c2[nH]ncc2S1(=O)=O,0%,0%,0%,4%,5%,0%,0%,0%,0%,5%,–
CNCc1ccc2nc(NC(=O)c3ccc(C(C)(C)C)cc3)cn2c1,3%,0%,0%,3%,0%,0%,0%,0%,5%,0%,–
CNc1nc(-c2ccc3c(N)n[nH]c3c2)cc(N2C[C@@H](C(=O)NC3CCCCC3)OC[C@H]2C)n1 [GSK2375584],0%,0%,8%,0%,1%,8%,13%,7%,0%,11%,–
COc1ccc(-c2coc3ccc(-c4nnc(C)o4)cc23)cc1,8%,17%,33%,0%,26%,0%,0%,0%,12%,31%,–
CCn1c(-c2c(N)noc2C)nc2cnccc21 [SB-737856],15%,0%,29%,7%,21%,14%,33%,12%,0%,26%,–

SMILES,%Inh [1],%Inh [2],%Inh [3],%Inh [4],"%Inh [5, 11]",%Inh [6],%Inh [7],%Inh [8],%Inh [9],%Inh [10],%Inh ([5]; 1 µM)
Cc1cnc(N)c(/C=C/c2cncc(C(=O)NCCc3ccc(Cl)cc3Cl)c2)c1.Cl [GSK190937],8%,16%,6%,0%,0%,6%,10%,5%,0%,6%,–
CC(=O)c1c(C)c2cnc(Nc3ccn(C)n3)nc2n(C2CCCC2)c1=O,0%,0%,0%,0%,0%,0%,0%,0%,15%,0%,–
Cc1ccc(NC(=O)Nc2ccc(Cl)cc2)cc1-c1ccc(C(=O)Nc2ccncc2)cc1 [GSK1398472],43%,0%,41%,2%,36%,7%,34%,16%,11%,25%,–
Nc1ncnc2occ(-c3ccc4c(c3)CCN4C(=O)Cc3cc(F)ccc3F)c12 [GSK2645446],0%,12%,0%,0%,0%,0%,0%,0%,6%,0%,–
Fc1ccc(-c2nc[nH]c2-c2ccncc2)cc1 [SB-217360],0%,9%,4%,0%,1%,0%,5%,1%,0%,0%,–
COc1ccc(CSc2nnc(-c3ccc4ncsc4c3)o2)cc1C(F)(F)F,3%,3%,1%,0%,20%,0%,0%,0%,0%,14%,–
CSc1ccc(-c2nc3n(c2-c2ccncc2)CCC3)cc1 [SKF-105561],0%,5%,14%,0%,0%,9%,0%,0%,0%,8%,–
CCc1ccc(-c2ccc3c(c2)-c2n[nH]cc2S(=O)(=O)N3C)cc1,2%,0%,0%,5%,0%,0%,0%,0%,10%,0%,–
c1ccc(-c2ccnc3[nH]ccc23)cc1 [SB-693578],0%,0%,12%,0%,0%,18%,26%,13%,0%,4%,–
FC(F)(F)c1ccccc1-c1cc(-c2c[nH]nc2-c2ccccn2)ccn1 [GW679396],0%,0%,2%,0%,0%,6%,17%,24%,7%,2%,–
CCn1c(-c2ccccc2)nc2cnccc21 [SB-733416],10%,0%,24%,10%,29%,7%,5%,7%,15%,26%,–
CC[C@@H]1CO[C@H](C(=O)Nc2ccccc2)CN1c1cc(-c2ccc3c(N)n[nH]c3c2)nc(NC)n1 [GSK2376236],21%,13%,6%,0%,9%,2%,9%,8%,14%,16%,–
Cc1c(Cn2c(C)c(C)n3c(=O)cc(N4CCOCC4)nc23)cccc1C(F)(F)F [GSK2328680],17%,0%,1%,0%,0%,4%,7%,0%,0%,2%,–
CC(C)c1cc(-c2ccc3c(N)n[nH]c3c2)nc(N)n1 [GSK2250882],17%,11%,16%,0%,17%,3%,8%,17%,0%,29%,–
CS(=O)(=O)Cc1ccc(Nc2nccc(-c3c(-c4cccc(NC(=O)C5CCCCC5)c4)nn4ncccc34)n2)cc1 [GSK350559],51%,16%,14%,0%,–,15%,15%,2%,3%,5%,2%
COc1cccc(CNC(=O)NC2CCN(c3ccnc(Nc4ccc(F)cc4)n3)C2)c1 (stereo not shown) [GSK1379723],2%,0%,0%,0%,0%,1%,15%,0%,0%,5%,–
Cc1ccc(NC(=O)c2ccc(Cl)cc2)cc1-c1ccc(C(=O)Nc2ccncc2)cc1 [GSK1398467],9%,81%,11%,0%,0%,4%,18%,19%,7%,8%,–
